Results as given in the supplement of paper PMC11732987, “Enantioselective OTUD7B fragment discovery through chemoproteomics screening and high-throughput optimisation” (Communications Chemistry, 2025).

Columns and labels:
Assay in all cases: log2 ratio of Biotin-Ahx-Ub-VS probe labelling (fragment/DMSO); higher = less target engagement (more negative = stronger competition), active = hit call of the paper (q ≤ 0.05, log2 ratio ≤ -1)
Conditions in all cases: compound concentration: 200 uM; treatment time: 3 h
USP34 = USP34 (UniProt Q70CQ2)
Chain of USP34 (Q70CQ2 whole entry, the tested form may be a part): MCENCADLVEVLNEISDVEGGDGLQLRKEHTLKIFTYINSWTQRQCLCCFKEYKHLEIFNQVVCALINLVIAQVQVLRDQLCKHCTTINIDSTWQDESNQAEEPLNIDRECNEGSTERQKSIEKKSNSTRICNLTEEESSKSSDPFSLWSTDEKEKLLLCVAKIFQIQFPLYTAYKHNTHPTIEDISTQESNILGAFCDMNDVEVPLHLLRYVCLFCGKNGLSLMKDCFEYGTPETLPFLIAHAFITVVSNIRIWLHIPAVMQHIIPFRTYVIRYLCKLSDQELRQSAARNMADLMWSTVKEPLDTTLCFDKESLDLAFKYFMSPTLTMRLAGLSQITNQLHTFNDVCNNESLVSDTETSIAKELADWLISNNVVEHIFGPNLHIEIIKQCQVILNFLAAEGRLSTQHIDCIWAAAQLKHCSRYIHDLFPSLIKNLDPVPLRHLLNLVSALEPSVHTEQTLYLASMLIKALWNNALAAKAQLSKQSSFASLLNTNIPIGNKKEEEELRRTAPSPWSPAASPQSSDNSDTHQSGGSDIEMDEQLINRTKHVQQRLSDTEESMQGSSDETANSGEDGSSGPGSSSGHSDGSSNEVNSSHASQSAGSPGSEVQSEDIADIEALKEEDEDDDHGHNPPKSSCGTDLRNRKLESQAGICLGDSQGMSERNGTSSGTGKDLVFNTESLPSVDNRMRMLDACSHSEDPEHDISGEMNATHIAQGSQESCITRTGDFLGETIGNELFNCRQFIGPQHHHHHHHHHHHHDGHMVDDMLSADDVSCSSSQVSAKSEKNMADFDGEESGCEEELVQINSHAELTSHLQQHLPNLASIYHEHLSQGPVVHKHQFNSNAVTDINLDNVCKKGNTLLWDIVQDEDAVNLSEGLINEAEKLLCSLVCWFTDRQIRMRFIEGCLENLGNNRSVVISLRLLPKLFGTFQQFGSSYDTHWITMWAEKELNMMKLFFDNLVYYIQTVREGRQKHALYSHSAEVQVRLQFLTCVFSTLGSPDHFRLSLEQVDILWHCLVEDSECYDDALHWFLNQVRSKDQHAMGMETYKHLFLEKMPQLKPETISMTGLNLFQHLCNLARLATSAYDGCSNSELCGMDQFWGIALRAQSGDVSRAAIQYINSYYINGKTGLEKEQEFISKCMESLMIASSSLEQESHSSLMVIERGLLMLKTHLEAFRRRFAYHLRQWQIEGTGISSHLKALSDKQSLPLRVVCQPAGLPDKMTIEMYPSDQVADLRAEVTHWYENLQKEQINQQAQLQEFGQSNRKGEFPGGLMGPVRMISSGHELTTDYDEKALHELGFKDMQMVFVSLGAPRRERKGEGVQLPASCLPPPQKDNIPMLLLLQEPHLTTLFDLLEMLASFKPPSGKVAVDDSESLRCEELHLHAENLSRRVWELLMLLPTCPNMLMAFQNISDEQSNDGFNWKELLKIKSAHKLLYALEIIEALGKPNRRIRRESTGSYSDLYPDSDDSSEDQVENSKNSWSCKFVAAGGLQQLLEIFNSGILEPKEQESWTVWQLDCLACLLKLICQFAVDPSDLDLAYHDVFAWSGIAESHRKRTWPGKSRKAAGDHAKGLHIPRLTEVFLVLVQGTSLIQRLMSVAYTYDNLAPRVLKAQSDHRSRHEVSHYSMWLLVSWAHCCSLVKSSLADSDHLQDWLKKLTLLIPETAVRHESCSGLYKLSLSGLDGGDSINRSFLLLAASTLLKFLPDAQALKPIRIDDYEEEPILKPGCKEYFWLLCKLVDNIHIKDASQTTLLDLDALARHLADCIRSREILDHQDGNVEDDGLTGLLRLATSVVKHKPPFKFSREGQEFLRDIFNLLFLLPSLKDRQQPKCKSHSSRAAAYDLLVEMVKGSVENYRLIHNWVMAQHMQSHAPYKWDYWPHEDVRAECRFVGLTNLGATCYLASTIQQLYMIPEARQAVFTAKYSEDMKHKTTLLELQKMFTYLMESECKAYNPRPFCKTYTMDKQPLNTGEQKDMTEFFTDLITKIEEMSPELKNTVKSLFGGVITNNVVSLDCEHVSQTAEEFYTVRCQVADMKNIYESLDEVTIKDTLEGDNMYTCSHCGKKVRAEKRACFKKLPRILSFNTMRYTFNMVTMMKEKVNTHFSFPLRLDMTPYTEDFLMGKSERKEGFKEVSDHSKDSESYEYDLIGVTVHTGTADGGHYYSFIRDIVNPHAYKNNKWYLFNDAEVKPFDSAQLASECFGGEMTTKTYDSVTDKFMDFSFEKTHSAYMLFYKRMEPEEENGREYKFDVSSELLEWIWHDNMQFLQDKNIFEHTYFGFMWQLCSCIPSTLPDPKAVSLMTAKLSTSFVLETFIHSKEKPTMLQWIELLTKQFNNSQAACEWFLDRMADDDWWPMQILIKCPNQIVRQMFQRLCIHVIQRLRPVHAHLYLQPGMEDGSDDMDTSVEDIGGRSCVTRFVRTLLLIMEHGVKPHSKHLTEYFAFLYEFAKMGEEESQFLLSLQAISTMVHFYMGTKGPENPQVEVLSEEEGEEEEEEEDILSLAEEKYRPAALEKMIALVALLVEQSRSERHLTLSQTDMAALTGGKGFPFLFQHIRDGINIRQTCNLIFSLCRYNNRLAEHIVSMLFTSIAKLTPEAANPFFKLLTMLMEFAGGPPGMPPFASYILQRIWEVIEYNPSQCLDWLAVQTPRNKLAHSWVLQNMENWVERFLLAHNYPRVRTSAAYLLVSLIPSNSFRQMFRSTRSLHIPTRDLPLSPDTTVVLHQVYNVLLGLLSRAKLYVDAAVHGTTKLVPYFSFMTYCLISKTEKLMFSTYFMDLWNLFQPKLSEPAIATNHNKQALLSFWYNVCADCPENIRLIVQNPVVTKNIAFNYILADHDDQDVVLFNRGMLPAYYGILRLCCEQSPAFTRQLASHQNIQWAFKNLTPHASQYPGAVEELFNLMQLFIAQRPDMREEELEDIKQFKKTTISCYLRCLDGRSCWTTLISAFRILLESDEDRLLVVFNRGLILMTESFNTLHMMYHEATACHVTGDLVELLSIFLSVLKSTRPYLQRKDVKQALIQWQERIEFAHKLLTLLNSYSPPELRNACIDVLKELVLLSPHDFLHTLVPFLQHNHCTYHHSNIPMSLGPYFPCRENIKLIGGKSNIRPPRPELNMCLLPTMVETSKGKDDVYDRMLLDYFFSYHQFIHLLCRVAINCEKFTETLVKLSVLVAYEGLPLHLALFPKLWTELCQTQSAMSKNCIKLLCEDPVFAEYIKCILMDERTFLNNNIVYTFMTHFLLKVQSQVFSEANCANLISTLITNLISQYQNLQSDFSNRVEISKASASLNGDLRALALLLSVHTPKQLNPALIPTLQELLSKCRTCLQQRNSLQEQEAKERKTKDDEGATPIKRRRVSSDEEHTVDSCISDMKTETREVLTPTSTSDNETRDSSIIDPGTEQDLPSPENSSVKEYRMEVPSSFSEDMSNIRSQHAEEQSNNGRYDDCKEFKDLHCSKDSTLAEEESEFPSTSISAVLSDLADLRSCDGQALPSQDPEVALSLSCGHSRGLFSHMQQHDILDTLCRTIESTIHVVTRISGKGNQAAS
Procedure, shortened: (§1)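 Labelled DUBs were enriched with NeutrAvidin, digested with LysC and trypsin, and run by diaPASEF LC-MS/MS. The labelling used Biotin-Ahx-Ub-VS at 0.5 µM final for 1 h on HEK293T lysate (495 µg per sample) previously treated in triplicate with fragment at 200 µM or vehicle for 3 h. Values are average log2 fragment/vehicle ratios by unpaired t-test on global-median-normalised Spectronaut quantities of proteins with ≥2 unique peptides.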

USP36 = target: T1, USP36 (UniProt Q9P275)
T1 sequence (whole entry): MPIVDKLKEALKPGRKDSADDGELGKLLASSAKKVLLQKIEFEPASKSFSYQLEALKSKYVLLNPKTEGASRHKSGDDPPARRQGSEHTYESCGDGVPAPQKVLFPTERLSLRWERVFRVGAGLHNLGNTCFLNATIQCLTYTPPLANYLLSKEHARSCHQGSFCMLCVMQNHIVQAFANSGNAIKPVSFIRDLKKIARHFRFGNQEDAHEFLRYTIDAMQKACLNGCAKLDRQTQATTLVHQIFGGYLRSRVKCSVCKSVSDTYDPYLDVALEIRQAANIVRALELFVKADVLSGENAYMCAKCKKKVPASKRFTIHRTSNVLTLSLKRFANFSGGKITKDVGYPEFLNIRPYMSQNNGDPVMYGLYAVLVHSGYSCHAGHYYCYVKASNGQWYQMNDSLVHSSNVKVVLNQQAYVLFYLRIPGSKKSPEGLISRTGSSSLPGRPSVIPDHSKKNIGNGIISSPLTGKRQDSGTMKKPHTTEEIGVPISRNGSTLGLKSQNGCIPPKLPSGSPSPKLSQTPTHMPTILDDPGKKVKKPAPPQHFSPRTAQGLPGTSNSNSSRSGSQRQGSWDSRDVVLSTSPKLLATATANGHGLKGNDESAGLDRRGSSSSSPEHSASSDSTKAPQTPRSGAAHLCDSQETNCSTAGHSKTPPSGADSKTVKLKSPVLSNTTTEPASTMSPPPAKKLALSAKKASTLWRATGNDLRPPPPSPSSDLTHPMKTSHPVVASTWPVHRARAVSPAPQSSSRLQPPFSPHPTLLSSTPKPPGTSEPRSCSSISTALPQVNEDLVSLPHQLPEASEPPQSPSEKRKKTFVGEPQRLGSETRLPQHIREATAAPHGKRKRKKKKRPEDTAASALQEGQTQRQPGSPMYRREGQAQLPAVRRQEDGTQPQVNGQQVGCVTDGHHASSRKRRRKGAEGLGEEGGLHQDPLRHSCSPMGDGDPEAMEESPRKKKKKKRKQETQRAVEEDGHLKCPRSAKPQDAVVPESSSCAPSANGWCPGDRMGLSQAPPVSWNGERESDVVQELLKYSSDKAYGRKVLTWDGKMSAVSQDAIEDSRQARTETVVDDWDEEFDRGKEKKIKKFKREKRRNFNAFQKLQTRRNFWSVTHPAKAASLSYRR
Procedure, shortened: as §1

USP38 = target: T2, USP38 (UniProt Q8NB14)
T2 sequence (whole entry): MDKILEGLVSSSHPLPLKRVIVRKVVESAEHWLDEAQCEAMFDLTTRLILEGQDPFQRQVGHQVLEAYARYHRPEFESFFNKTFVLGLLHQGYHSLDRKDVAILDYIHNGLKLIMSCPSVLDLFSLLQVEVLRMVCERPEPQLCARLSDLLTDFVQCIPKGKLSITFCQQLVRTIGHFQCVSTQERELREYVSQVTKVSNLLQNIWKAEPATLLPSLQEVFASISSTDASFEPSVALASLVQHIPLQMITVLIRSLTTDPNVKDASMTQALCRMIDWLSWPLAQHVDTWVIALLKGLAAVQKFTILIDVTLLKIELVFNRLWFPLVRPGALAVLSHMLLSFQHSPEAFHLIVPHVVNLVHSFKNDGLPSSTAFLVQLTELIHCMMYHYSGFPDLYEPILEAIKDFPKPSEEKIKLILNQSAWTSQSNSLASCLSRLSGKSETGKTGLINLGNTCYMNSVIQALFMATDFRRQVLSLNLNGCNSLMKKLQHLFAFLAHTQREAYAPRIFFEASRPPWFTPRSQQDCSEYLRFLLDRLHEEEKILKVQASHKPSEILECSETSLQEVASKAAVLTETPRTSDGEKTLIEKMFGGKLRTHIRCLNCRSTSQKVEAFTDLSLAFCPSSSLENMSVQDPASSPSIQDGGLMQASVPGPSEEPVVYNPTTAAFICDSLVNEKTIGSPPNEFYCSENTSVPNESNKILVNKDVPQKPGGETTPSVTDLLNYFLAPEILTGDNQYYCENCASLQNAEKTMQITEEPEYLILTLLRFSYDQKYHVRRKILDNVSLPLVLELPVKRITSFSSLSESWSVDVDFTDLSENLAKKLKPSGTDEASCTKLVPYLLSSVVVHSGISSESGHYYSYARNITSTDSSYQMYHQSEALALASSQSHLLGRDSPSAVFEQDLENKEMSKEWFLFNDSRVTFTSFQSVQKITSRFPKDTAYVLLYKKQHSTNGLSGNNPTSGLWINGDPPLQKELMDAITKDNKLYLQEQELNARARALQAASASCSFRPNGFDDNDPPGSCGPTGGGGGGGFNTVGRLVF
Procedure, shortened: as §1

USP39 = target: T3, USP39 (UniProt Q53GS9)
T3 sequence (whole entry): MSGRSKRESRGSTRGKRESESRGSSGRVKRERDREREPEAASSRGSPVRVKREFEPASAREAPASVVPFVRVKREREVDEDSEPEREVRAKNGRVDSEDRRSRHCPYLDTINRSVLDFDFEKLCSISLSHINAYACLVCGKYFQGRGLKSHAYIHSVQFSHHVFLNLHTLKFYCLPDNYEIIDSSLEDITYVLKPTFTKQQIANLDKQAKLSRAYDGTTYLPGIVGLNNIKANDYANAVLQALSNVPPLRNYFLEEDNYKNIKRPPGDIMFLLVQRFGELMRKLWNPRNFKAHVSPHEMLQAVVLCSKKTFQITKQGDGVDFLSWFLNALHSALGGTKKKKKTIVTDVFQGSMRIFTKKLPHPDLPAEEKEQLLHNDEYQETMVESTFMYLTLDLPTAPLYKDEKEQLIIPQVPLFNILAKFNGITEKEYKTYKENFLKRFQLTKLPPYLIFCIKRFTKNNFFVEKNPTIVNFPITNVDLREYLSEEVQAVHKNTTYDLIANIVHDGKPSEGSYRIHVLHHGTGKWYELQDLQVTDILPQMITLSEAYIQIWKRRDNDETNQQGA
Procedure, shortened: as §1

USP4 = target: T4, USP4 (UniProt Q13107)
T4 sequence (whole entry): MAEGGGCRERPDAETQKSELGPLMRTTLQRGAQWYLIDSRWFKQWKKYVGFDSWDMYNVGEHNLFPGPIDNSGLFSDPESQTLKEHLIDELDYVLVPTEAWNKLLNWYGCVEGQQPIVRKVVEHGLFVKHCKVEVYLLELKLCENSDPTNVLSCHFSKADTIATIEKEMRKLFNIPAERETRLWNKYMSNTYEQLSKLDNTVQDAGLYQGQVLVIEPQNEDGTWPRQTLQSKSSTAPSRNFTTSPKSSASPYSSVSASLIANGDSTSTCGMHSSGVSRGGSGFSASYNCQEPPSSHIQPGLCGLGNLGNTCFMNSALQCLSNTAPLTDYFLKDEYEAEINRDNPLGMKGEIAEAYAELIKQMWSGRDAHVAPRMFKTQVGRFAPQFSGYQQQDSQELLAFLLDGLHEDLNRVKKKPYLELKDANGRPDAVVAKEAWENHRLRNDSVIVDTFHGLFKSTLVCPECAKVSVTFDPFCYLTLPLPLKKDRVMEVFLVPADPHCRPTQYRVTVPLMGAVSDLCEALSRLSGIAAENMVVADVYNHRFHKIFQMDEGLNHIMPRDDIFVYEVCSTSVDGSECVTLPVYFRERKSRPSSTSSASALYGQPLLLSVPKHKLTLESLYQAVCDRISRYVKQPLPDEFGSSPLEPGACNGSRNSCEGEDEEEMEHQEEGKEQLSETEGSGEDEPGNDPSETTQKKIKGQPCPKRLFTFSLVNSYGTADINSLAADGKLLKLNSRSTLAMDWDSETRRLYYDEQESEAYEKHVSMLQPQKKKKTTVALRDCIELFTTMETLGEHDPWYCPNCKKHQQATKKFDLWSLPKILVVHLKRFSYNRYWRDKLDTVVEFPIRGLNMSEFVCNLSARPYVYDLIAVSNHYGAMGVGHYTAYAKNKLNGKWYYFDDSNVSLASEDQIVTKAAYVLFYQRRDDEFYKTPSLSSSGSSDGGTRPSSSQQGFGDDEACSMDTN
Procedure, shortened: as §1

Measured: log2 ratio of Biotin-Ahx-Ub-VS probe labelling

O=C(CCl)N1CCOCCC1c1ccccc1 (stereo not given)
inactive: USP34 0.169 | USP36 0.192 | USP38 0.104 | USP39 0.0858 | USP4 -0.196
